According to PubChem BioAssay AID504332 (National Center for Advancing Translational Sciences (NCATS), 2011):
Where “and” joins values, the source holds several entries; their conditions need not be identical. Equal entries are not always repeated. The whole screen tested about 350,000 compounds, of which about 31,000 (8.9%) were called active. A call without a number means that no potency is given here. Not shown: some 15% with an inconclusive outcome. Calls come from the whole dose curve; as a rule, active = well fitted inhibition curve with a large enough effect; inconclusive = small, poorly fitted or top-dose-only effect; inactive = no such curve, though single readings can be large or run the other way. The sample as a whole holds a higher share of actives than the screen did. Some compounds were tested as several samples or in several runs, with calls that do not always agree.

molecular target: Histone-lysine N-methyltransferase EHMT2 (Homo sapiens) (UniProt Q96KQ7); test: qHTS Assay for Inhibitors of Histone Lysine Methyltransferase G9a; details: G9a H3K9 monomethylation, AlphaScreen, 2 h; series mostly up to 59 µM; note: nearly all actives have a fitted effect of over 75% in size
Outline: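 Methyltransferase reactions run at room temperature for 2 h (20 nM enzyme, 500 nM biotin-H3K9 peptide, 20 uM SAM) after a 15 min compound preincubation; product detected by AlphaScreen beads and anti-H3K9me1 antibody.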
Potency is the fitted concentration of half-maximal effect.

Chain of Histone-lysine N-methyltransferase EHMT2 (Homo sapiens) (Q96KQ7 913-1193 limits assumed): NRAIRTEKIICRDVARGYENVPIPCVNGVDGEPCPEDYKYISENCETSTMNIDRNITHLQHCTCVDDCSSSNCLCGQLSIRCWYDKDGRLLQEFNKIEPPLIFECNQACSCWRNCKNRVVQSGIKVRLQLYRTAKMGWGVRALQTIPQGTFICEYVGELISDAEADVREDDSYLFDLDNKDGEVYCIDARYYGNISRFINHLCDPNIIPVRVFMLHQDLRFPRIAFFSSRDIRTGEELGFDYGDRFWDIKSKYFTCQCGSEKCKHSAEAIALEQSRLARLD

Compound	Potency	activity, negative = inhibition
COc1ccc2oc(C(=O)NCc3ccco3)c(C)c2c1	inactive	
O=C(c1ccc(OC2CCN(C/C=C/c3ccc(F)cc3)CC2)cc1)N1CCCCC1	inactive	
Cc1cn(C)c(CC(=O)NCc2ccccc2)c1C(=O)O	inactive	
COc1ccc(OCC(=O)Nc2cccc(C(=O)OCc3cc(=O)n4nc(C)sc4n3)c2)cc1	inactive	
CS(=O)(=O)c1ccc2c(c1)SC1=NC(=O)/C(=C/c3ccco3)C(=N)N12	50.1 µM (active)	
COc1ccc(CSc2nnnn2-c2ccc(C(=O)O)cc2)cc1	inactive	
O=[N+]([O-])c1ccc(N2CCSCC2)cc1O	inactive	
CCOC(=O)c1ccccc1NC(=O)COC(=O)C(Cc1c[nH]c2ccccc12)NC(C)=O (stereo not given)		-26.2% [at 102 µM] (inactive)
COc1ccc(C(=O)CC(=O)c2ccc(C)cc2)c(O)c1		28.4% [at 102 µM] (inactive)
COC(=O)c1ccc(CN2CCCC(C(=O)Nc3cccc(-n4cnnn4)c3)C2)cc1 (stereo not given)	inactive	
CCCCNC(=O)c1cc(-c2ccc(Cl)c(Cl)c2)on1	inactive	
COc1ccc(C2Sc3ccccc3NC3=C2C(=O)c2ccccc23)c(OC)c1OC (stereo not given)	11.2 µM (active)	
CCCCN(C)CCNC(=O)CSCc1ccc(C)cc1	3.55 µM (active)	
O=C(O)/C=C/c1ccc(OCCCF)cc1	inactive	
CCN(CC(=O)Nc1ccc(OC)cc1)C(=O)c1ccc(Cl)c(S(=O)(=O)N2CCCC2)c1	inactive	
CN(CCc1ccccn1)C1CCCN(S(=O)(=O)c2ccccc2Cl)C1 (stereo not given)		-5.52% [at 102 µM] (inactive)
CCOC(=O)Cn1c(=O)n(Cc2ccc(OC)cc2)c(=O)c2cccnc21	inactive	
CC(C)C(=O)OCC(=O)Nc1ccc2c(c1)CCC2	inactive	
CCC(=O)Nc1ccc(C(=O)N2CCN(C(=O)c3ccco3)CC2)cc1	inactive	
CCOc1cc(C)c(S(=O)(=O)NCc2ccccn2)cc1C	inactive	

Compound	Potency	activity, negative = inhibition
O=C(NCCN1C(=O)C2C3C=CC(C3)C2C1=O)Nc1ccccn1 (stereo not given)		0.474% [at 102 µM] (inactive)
COc1ccccc1Nc1cc(C(=O)NCCCN(C)C2CCCCC2)c2ccccc2n1	inactive	
CCNC(=O)CSc1nc(-c2ccccc2)cs1	inactive	
Cc1ccc(CCNC(=O)Cn2c(-c3cccs3)cc3cc(F)ccc32)cc1	inactive	
CCOc1ccc(S(=O)(=O)NCCSc2ccccc2)cc1		52.1% [at 102 µM] (inactive)
CCn1c(SCC(=O)N/N=C/C=C/c2ccccc2[N+](=O)[O-])nnc1-c1ccccc1	39.8 µM (active)	
CCCCc1nn2c(=O)cc(COC(=O)c3ccccc3NC(=O)C(C)(C)C)nc2s1	inactive	
O=C(Nc1cccnc1Cl)c1cc(-c2ccccc2O)on1	inactive	
S=c1[nH]nc(-c2cccnc2)n1/N=C/C(Cl)=C\c1ccccc1	0.891 µM (active)	
Cc1ccc(-c2nn3c(=O)cc(CN4CCN(S(=O)(=O)c5ccc(Cl)cc5)CC4)nc3s2)cc1	inactive	
CC(=O)NCC(=O)NC1CCCc2c1cnn2-c1ccccc1F (stereo not given)		11.3% [at 0.501 µM] (inactive)
COC(=O)c1nn(-c2cccc(Cl)c2)ccc1=O	inactive	
O=C(N/N=C/c1cccc(OCc2ccccc2)c1)c1ccc(Br)o1	inactive	
CCCCN(C)c1ccc([N+](=O)[O-])cc1	inactive	
CCOc1ccccc1C(=O)Nc1ccc(S(=O)(=O)N2CCCCC2c2cccnc2)cc1 (stereo not given)	inactive	
COc1ccc(Cl)cc1NC(=O)COc1ccc2c(c1)OCO2		6.56% [at 12.7 µM] (inactive)
CCc1ccc(NC2Nc3cc(C)nn3S2)cc1 (stereo not given)	1 µM (active)	
Cc1nc2cnc(Nc3ccccc3)nc2n(C[C@H]2CCCO2)c1=O		8.09% [at 0.501 µM] (inactive)
Cc1c(CCNC(=O)c2ccc(C(F)(F)F)cc2)sc2nc(-c3ccc(F)cc3)nn12	inactive	
COC(=O)c1ccc(NC(=O)CSc2nnc(C3CC3)n2C)cc1	inactive	

Compound	Potency	activity, negative = inhibition
Cc1ccc(C(=O)C[n+]2cc(-c3ccccc3)n3c2CCCCC3)cc1	inactive and 50.1 µM (active)	
COc1ccccc1CCNC(=O)c1c(C)nn(CC(C)C)c1Cl	inactive	
CN(C)[C@@H]1C(=O)C(C(N)=O)=C(O)[C@@]2(O)C(=O)C3=C(O)c4c(O)ccc(Cl)c4[C@@H](O)[C@H]3C[C@@H]12	7.94 µM (active)	
CCN(CC)CCNC(=O)c1cc2c(=O)oc3ccc(C)cc3c2s1	inactive	
CCN(CCCNC(=O)c1ccc(Sc2ccc(C)cc2)c(NC(C)=O)c1)c1cccc(C)c1	12.6 µM (active)	
CCOc1ccc(N(C)S(=O)(=O)c2cc(-c3cnc(C)o3)ccc2OC)cc1	inactive	
CCc1noc(C)c1C(=O)N1CCCSC1=Nc1ccccc1OC	inactive	
Cc1cc(C)c2oc(C(=O)Nc3c(C(=O)Nc4ccccc4)oc4ccccc34)cc(=O)c2c1	inactive	
Cc1nc(Nc2ccc3c(c2)OCCO3)c2nnn(Cc3ccccc3Cl)c2n1	inactive	
CCOC(=O)C1CCN(C(=O)Nc2cccc(OC)c2)CC1	inactive	
CC(C)c1ccc(C(=O)NCCCc2ccccc2)cc1	inactive	
Cc1ccccc1NC(=O)Cn1c(=O)n(Cc2ccco2)c(=O)c2ccc(C(=O)NC3CCCC3)cc21	inactive	
CC(=O)Nc1cccc(/C(C)=N/NC(=O)c2ccccc2Cl)c1	inactive	
Cc1ccc(S(=O)(=O)N2CCN(CC(=O)N/N=C/c3ccc(Br)s3)CC2)cc1	inactive	
CC(OC(=O)C1CC(=O)N(Cc2ccccc2)C1)C(=O)Nc1ccccc1[N+](=O)[O-] (stereo not given)	56.2 µM (active)	
COc1ccc(NC(=O)CCCN2C(=O)C(c3ccccc3)Oc3cccnc32)cc1 (stereo not given)	inactive	
O=C(NCCCc1ccccc1)C(=O)c1c[nH]c2ccccc12	inactive	
CCCCOc1ccc(Cn2c(=O)oc3ccc(C)cc32)cc1OC	inactive	
CCOc1ccc(C(O)Cc2nc3ccccc3n2C)cc1 (stereo not given)	inactive	
Cc1c(-c2nsc(NC(=O)c3cccc(Cl)c3)n2)nnn1-c1ccccc1C(F)(F)F	inactive	
